GLP1R cytotox – cytotoxic in the GLP-1 receptor inverse agonist counter-screen; HEK293 cAMP-luciferase reporter cells, luminescence, 24 h; Potency, µM (titrated, usually from 38.3 µM), for inactives: at the highest dose activity change, negative = inhibition, actives largely listed as inhibitors; 410,000 compounds, 0.13% hits;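 further: loss of luciferase light is scored as toxicity; on the % scale 0 is the no-effect control and ±100 the full control effect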
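A 23 nL compound transfer followed 12 hours of cell culture at 37 deg C; exposure then lasted 24 hr. Luciferase assay detection reagent was dispensed and plates read for luminescence after a 12 min room-temperature wait.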
GLP-1R inv ag – inverse agonists of human GLP-1 receptor | HEK293 GLP-1R CRE-luciferase, luminescence, 24 h; GLP-1R form is constitutively active | Potency, µM (doses to about 38.3 µM), inactives show top-dose activity change, negative = inhibition, usual class: inhibitors | 410,000 compounds, 1.6% hits | AID 624417; further: on the % scale 0 is the no-effect control and ±100 the full control effect; nearly all actives have a fitted effect of over 55% in size
Target sequence (P43220 whole entry, looked up): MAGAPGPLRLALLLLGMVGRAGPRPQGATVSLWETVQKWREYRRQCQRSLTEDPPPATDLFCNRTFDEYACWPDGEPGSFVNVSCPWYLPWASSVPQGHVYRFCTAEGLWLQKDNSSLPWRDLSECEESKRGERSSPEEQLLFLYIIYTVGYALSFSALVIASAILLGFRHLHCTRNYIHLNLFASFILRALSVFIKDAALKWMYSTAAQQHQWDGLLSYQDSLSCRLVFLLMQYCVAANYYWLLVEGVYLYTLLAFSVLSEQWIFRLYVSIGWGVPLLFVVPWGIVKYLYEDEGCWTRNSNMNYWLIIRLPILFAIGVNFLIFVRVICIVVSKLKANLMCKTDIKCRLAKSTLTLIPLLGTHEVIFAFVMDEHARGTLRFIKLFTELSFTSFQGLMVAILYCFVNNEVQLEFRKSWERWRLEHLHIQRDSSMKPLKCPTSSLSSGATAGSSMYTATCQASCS
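Inverse agonists were sought by their lowering of basal cAMP reporter luciferase output in HEK293 cells stably carrying constitutively active human GLP-1R, after 24 h compound treatment.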
Mito fusion yeast – inhibitors of mitochondrial division or activators of mitochondrial fusion; S. cerevisiae fusion-defective mutant growth rescue, CellTiterGlo 48 h; Potency, µM (top dose mostly 46.1 µM), for inactives: top-dose growth rescue (activation), usual class: activators; 320,000 compounds, 0.23% hits; further: % of control where 0% means no effect; nearly all actives have a fitted effect of over 45% in size
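Yeast fusion mutant, YPEG (non-fermentable carbon), compound, 48 h at 37C non-permissive; CellTiterGlo added, 10 min RT, luminescence read. Rescued growth = division inhibition.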
GLP-1R agonist – GLP-1 receptor (human) agonism; AID 624172; 380,000 compounds, 0.007% hits; HEK293 GLP-1R CRE-luciferase, luminescence, 4-6 h; cells express a hypersensitive GLP-1R form; Potency, µM (series often up to 45.6 µM), for the others: at the top dose activation, hits mostly activators; further: % of control where 0% means no effect
BRCA1 expr up – increases BRCA1 expression. MCF7-BRCA1-FFLuc reporter, luminescence, 48 h; response scale: scaled: vehicle 0%, 10 µM genistein 100%. Potency, µM (highest dose often 46.1 µM), without a hit: at the highest dose activation, hits mostly activators. 380,000 compounds, 1.1% hits; further: nearly all actives have a fitted effect of over 80% in size
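MCF7 cells carrying a BRCA1-firefly luciferase reporter (2000 cells/well, phenol-red free MEM) were attached for 2 h at 37 °C, then given compounds for 48 h. Luminescence was read 15 min after luciferase reagent; activity normalized to genistein (10 microM) and DMSO.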
* = called active by the depositor; [ ] = dose if it differs, or a comment. Most compounds without a hit are left out; they make up all but 2.8% or so of the library. The call rests on the fitted dose curve; in most records, active means well fitted curve in the direction sought with a large enough effect; inconclusive means small, poorly fitted or top-dose-only effect, or another doubt; inactive means no such curve, though single readings can be large; an effect the other way counts as inactive or inconclusive. Potency means the concentration at half of the fitted maximal effect.

Screening COC(=O)c1cc2oc3ccccc3c2n1Cc1ccccn1 returned GLP1R cytotox -14.6%, GLP-1R inv ag 4.47µM*, Mito fusion yeast 6.6%, GLP-1R agonist 13.3% and BRCA1 expr up 8.3%.
`COc1ccc(C)cc1S(=O)(=O)Nc1cc(Cl)ccc1Cl` gave GLP1R cytotox 11.0%, GLP-1R inv ag 8.91µM*, Mito fusion yeast 21.4%, GLP-1R agonist -33.7% and BRCA1 expr up -17.2%.
`CCn1c(SCC(=O)c2ccccc2)nnc1-c1cnccn1` gave GLP1R cytotox 0.7%, GLP-1R inv ag 0.0%, Mito fusion yeast -2.2%, GLP-1R agonist 1.1% and BRCA1 expr up 10µM*.
Screening CCC1Oc2ccc(C)cc2N(CC(=O)NC2CCCCC2)C1=O (configuration not stated) returned GLP1R cytotox 5.0%, GLP-1R inv ag -24.8%, Mito fusion yeast 10.7%, GLP-1R agonist 6.4% and BRCA1 expr up -6.7%.
`O=C1N(Cc2cccc(Cl)c2)C[C@@H]2C[C@@H](c3cccc4ncccc34)N3CCC[C@@]123` gave GLP1R cytotox -3.3%, GLP-1R inv ag 10µM*, Mito fusion yeast -2.4%, GLP-1R agonist 7.5% and BRCA1 expr up -19.2%.
For CCN1CCN(CC(=O)Nc2sc3c(c2C#N)CCC(C)C3)CC1 (configuration not stated) the results were GLP1R cytotox -9.2%, GLP-1R inv ag 2µM*, Mito fusion yeast -12.4%, GLP-1R agonist 3.4% and BRCA1 expr up -45.8%.
`N#Cc1nc(-c2ccc(Cl)cc2)oc1NCc1ccco1` gave GLP1R cytotox 6.9%, GLP-1R inv ag 6.7%, Mito fusion yeast 11.8%, GLP-1R agonist 4.5% and BRCA1 expr up inconclusive.
For COc1ccc(CC(=O)Nc2nc(-c3cc(OC)ccc3OC)cs2)cc1 the results were GLP1R cytotox -0.1%[7.66 µM], GLP-1R inv ag 12.7%[7.66 µM], Mito fusion yeast -18.4%, GLP-1R agonist 8.9% and BRCA1 expr up -69.7%.
CCSc1nnc(NC(=O)COc2ccccc2[N+](=O)[O-])s1 was read as GLP1R cytotox -1.5%, GLP-1R inv ag 30.5%, Mito fusion yeast -2.7%, GLP-1R agonist -0.1% and BRCA1 expr up 84.9%.
`Cc1ccc(CN(C)C(=O)CN2C(=O)NC(c3ccccc3)(c3ccccc3)C2=O)c(C)c1` gave GLP1R cytotox -15.1%, GLP-1R inv ag 3.55µM*, Mito fusion yeast inconclusive, GLP-1R agonist -1.2% and BRCA1 expr up -49.9%.
`CCc1cc(-c2nnn(-c3cc(C(C)C)ccc3C)c2CC)ccc1-c1cn(CCc2c[nH]c3ccccc23)nn1` gave GLP1R cytotox -33.2%, GLP-1R inv ag 2.51µM*, GLP-1R agonist 1.3% and BRCA1 expr up -27.4%.
For COC(=O)c1ccc2nc(-c3ccc(C)cc3)c(Cc3ccsc3)n2c1 the results were GLP1R cytotox -12.1%, GLP-1R inv ag inconclusive, GLP-1R agonist 0.2% and BRCA1 expr up -3.7%.
For CN(C(=O)CSc1nc2ccc(NC(=O)c3cccc(F)c3)cc2s1)c1ccccc1 the results were GLP1R cytotox inconclusive, GLP-1R inv ag 5.62µM* and BRCA1 expr up 0.0%.
`O=C(Nc1ccc(/C=C/c2nc3ccccc3o2)cc1)c1c(F)cccc1F` gave GLP1R cytotox -0.2%, GLP-1R inv ag inconclusive, Mito fusion yeast -2.2%, GLP-1R agonist -30.5% and BRCA1 expr up inconclusive.
For CCCCCCSC1=C(C#N)C(c2ccc(O)cc2)CC(=O)N1 (configuration not stated) the results were GLP1R cytotox -3.8%, GLP-1R inv ag 5.01µM*, Mito fusion yeast 9.0%, GLP-1R agonist inconclusive and BRCA1 expr up -15.4%.
Screening COC(=O)c1ccc(COc2ccc(/C=N/N3CCN(C)CC3)cc2)cc1 returned GLP1R cytotox -0.5%[7.66 µM], GLP-1R inv ag 29.3%[7.66 µM], Mito fusion yeast -5.3%, GLP-1R agonist 7.4% and BRCA1 expr up inconclusive.

From PubChem BioAssay
